From PubChem BioAssay (NCI)
Compounds without any hit were thinned out: in the full panel of roughly 83,000, 20% have a hit.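 Interpretation: 100, growth as untreated; towards 0, rising growth inhibition; 0, no net growth; 0 to -100, cell death. Compounds scoring below 10 were considered active.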 Calls of active or inactive are those of the source.

Key:
Assay in all cases: NCI-60 one-dose screen, 48 h (100 = growth as untreated, 0 = no growth, -100 = all killed)
[1] = tested on: SK-MEL-2 melanoma; conditions: 10 µM
[2] = tested on: EKVX NSCLC; conditions: 10 µM
[3] = tested on: SN12C renal; conditions: 10 µM
[4] = tested on: UO-31 renal; conditions: 10 µM
[5] = tested on: TK-10 renal
[6] = tested on: ACHN renal; conditions: 10 µM
[7] = tested on: CAKI-1 renal; conditions: 10 µM
[8] = tested on: A498 renal; conditions: 10 µM
[9] = tested on: CCRF-CEM leukemia; conditions: 10 µM
[10] = tested on: MOLT-4 leukemia; conditions: 10 µM
[11] = tested on: SR leukemia; conditions: 10 µM
[12] = tested on: RPMI-8226 leukemia; conditions: 10 µM
[13] = tested on: OVCAR-8 ovarian; conditions: 10 µM
[14] = tested on: OVCAR-5 ovarian; conditions: 10 µM
[15] = tested on: OVCAR-4 ovarian; conditions: 10 µM
[16] = tested on: SK-OV-3 ovarian; conditions: 10 µM
[17] = tested on: IGROV1 ovarian; conditions: 10 µM
[18] = tested on: OVCAR-3 ovarian; conditions: 10 µM
[19] = tested on: HS 578T breast; conditions: 10 µM
[20] = tested on: NCI/ADR-RES ovarian; conditions: 10 µM

Measured: growth

COS(=O)(=O)c1ccc(Br)cc1
inactive: [1] 95% | [2] 106% | [3] 93.9% | [4] 86.2% | [5]; 10 µM unless noted 97.5% | [6] 103% | [7] 115% | [8] 113% | [9] 127% | [10] 129% | [11] 135% | [12] 111% | [13] 98.6% | [14] 93.4% | [15] 107% | [16] 104% | [17] 118% | [18] 101% | [19] 114% | [20] 93.7%

Cc1cc(C)c(CC(=O)O)c(C)c1
inactive: [1] 100% | [2] 98.3% | [3] 113% | [4] 94.3% | [5]; 10 µM unless noted 106% | [6] 102% | [7] 93.3% | [8] 84.4% | [9] 103% | [10] 98.5% | [11] 98.5% | [12] 112% | [13] 102% | [14] 103% | [15] 95.1% | [16] 110% | [17] 108% | [18] 104% | [19] 109% | [20] 103%

CN(C)c1ccc(CNC(C(=O)c2ccccc2)c2ccccc2)cc1 (stereo not given)
active: [8] 8.44%
inactive: [1] 74.5% | [2] 101% | [3] 115% | [4] 102% | [5]; 10 µM unless noted 112% | [6] 101% | [7] 102% | [9] 90.9% | [10] 94.9% | [11] 90.8% | [12] 94.4% | [13] 95.9% | [14] 110% | [15] 99.1% | [16] 103% | [17] 98.2% | [18] 114% | [19] 46.1% | [20] 101%

N#CCc1ccc([N+](=O)[O-])cc1
inactive: [1] 107% | [2] 97.8% | [3] 101% | [4] 72.1% | [5]; 10 µM unless noted 107% | [6] 103% | [7] 93% | [8] 90.7% | [9] 100% | [10] 74.2% | [11] 105% | [12] 109% | [13] 89.5% | [14] 119% | [15] 111% | [16] 101% | [17] 135% | [18] 117% | [19] 98% | [20] 106%

NC(C(=O)O)C(O)c1ccco1 (stereo not given)
inactive: [1] 115% | [2] 109% | [3] 111% | [4] 96.6% | [5]; 10 µM unless noted 101% | [6] 113% | [7] 97.4% | [8] 94.5% | [9] 94% | [10] 112% | [11] 112% | [12] 101% | [13] 103% | [14] 108% | [15] 114% | [16] 107% | [17] 124% | [18] 117% | [19] 107% | [20] 112%

CCS(=O)(=O)c1cc(=O)[nH]c(=O)[nH]1
inactive: [1] 101% | [2] 91.4% | [3] 101% | [4] 90.1% | [5]; 10 µM unless noted 102% | [6] 96.8% | [7] 88.4% | [8] 121% | [9] 110% | [10] 128% | [11] 57.6% | [12] 124% | [13] 114% | [14] 106% | [15] 102% | [16] 116% | [17] 136% | [18] 112% | [19] 113% | [20] 103%

COCCOCCCl
inactive: [1] 109% | [2] 112% | [3] 104% | [4] 97.2% | [5]; 10 µM unless noted 102% | [6] 113% | [7] 98.8% | [8] 91.2% | [9] 106% | [10] 117% | [11] 108% | [12] 115% | [13] 110% | [14] 106% | [15] 105% | [16] 109% | [17] 116% | [18] 111% | [19] 102% | [20] 109%

C=C1CC/C=C(\C)C(=O)C[C@@H]2[C@@H]1CC2(C)C
active: [5]; 100 µM -73.6%
inactive: [1] 102% | [2] 104% | [3] 114% | [4] 88.3% | [5]; 10 µM 123% | [6] 102% | [8] 85% | [9] 69.3% | [10] 93.5% | [11] 95.7% | [12] 68.3% | [13] 98.1% | [14] 108% | [15] 110% | [16] 101% | [17] 11.4% | [18] 96.7% | [19] 122% | [20] 115%
